Sampled rows, rich in hits. Any-hit rate of the full collection: about 0.92%.
BLM helicase inh-1 = inhibitors of human Bloom syndrome helicase BLM; recombinant BLM DNA unwinding, fluorescence dequenching; Potency, µM (doses to about 56.1 µM), hits mostly inhibitors; hit rate 0.2% among 350,000; further: nearly all actives have a fitted effect of over 35% in size
APE1 inh = APE1 (human) endonuclease inhibition | P27695 | recombinant APE1, TAMRA/BHQ-2 abasic DNA cleavage fluorescence | Potency, µM (titrated, usually from 65.8 µM), most hits filed as inhibitors | hit rate 0.35% among 350,000; further: nearly all actives have a fitted effect of over 55% in size
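Incision of a quenched TAMRA/BHQ-2 THF abasic-site duplex (50 nM) by 0.75 nM APE1, after 15 min compound preincubation, measured as fluorescence increase over three 60 s reads. Values normalized to buffer, DMSO and NSC13755 control wells.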
L3MBTL1 inh-1 = L3MBTL1 (human) inhibition | Q9Y468 | AlphaScreen L3MBTL1–H3K9me1 peptide binding | Potency, µM (titrated, usually from 57.1 µM), hits mostly inhibitors | hit rate 0.66% among 230,000 | AID 485360; further: nearly all actives have a fitted effect of over 60% in size
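AlphaScreen assay: L3MBTL1 (50 nM final) was preincubated 30 min at room temperature with biotinylated H3(1-15)K9me1 peptide (75 nM final), then 30 min with library compounds; streptavidin donor and nickel chelate acceptor beads (10 ug/mL final) added, 30 min dark.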
WRN helicase inh-1 = WRN helicase (human) inhibition | Q14191 | WRN helicase unwinding, fluorescent forked duplex, kinetic | Potency, µM (series often up to 114 µM), usual class: inhibitors | hit rate 0.46% among 360,000; further: nearly all actives have a fitted effect of over 55% in size
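Kinetic red-fluorescence monitoring (525/598 nm) tracks WRN helicase activity after 100 nM fluorophore-quencher forked duplex and 2 mM ATP are added to 20 nM enzyme pretreated 15 min at room temperature with compound.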
RECQ1 inh = inhibitors of human RECQ1 DNA helicase | P46063 | RECQ1 DNA unwinding, red fluorescence kinetic read | Potency, µM (highest dose often 57.3 µM), hits mostly inhibitors | hit rate 0.54% among 240,000; further: nearly all actives have a fitted effect of over 30% in size
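RECQ1T1 50 nM; forked duplex (20 bp + 30-nt ss tails) 200 nM, ATP 2 mM final; pH 8.0, 2 mM MgCl2, 2.5 ug/ml poly(dI-dC); 15 min compound preincubation; discontinuous kinetic read over 2 h at RT.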
L3MBTL1 inh-2 = L3MBTL1 binding inhibition validated | hit rate 91% among 500 | AID 540279 | L3MBTL1 methyl-lysine binding inhibition, biochemical qHTS | shares compounds with L3MBTL1 inh-1 | Potency, µM, usual class: inhibitors; further: nearly all actives have a fitted effect of over 70% in size
AlphaScreen ctr2 = AlphaScreen signal inhibition, L3MBTL1 hit counter-screen | shares compounds with L3MBTL1 inh-1 | AlphaScreen counterscreen, signal inhibition | Potency, µM (series often up to 57.1 µM), hits mostly inhibitors | 500 tested, under 10 active | AID 602224
WRN helicase inh-2 = WRN helicase inhibition, cherry-pick retest; shares compounds with WRN helicase inh-1; WRN helicase DNA unwinding, fluorescence kinetic; Potency, µM (top dose mostly 57.1 µM), most hits filed as inhibitors; hit rate 63% among 610; AID 720497; further: nearly all actives have a fitted effect of over 65% in size
TO displacement = DNA binding via thiazole orange displacement | shares compounds with WRN helicase inh-1 | thiazole orange DNA binding displacement, fluorescence | Potency, µM (titrated, usually from 57.1 µM), most hits filed as inhibitors | hit rate 10% among 610;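 further: drop in dye fluorescence marks compound binding to DNA; nearly all actives have a fitted effect of over 60% in size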
BLM helicase inh-2 = BLM helicase inhibition, WRN selectivity check; AID 720503; Potency, µM (doses to about 57.1 µM), hits mostly inhibitors; hit rate 60% among 610; Recombinant BLM helicase DNA unwinding, red fluorescence; shares compounds with WRN helicase inh-1; further: nearly all actives have a fitted effect of over 60% in size
Numbers stand for hits; - = inactive; ? = inconclusive; . = no result given. The call rests on the fitted dose curve; in most records, active means well fitted curve in the direction sought with a large enough effect; inconclusive means small, poorly fitted or top-dose-only effect, or another doubt; inactive means no such curve, though single readings can be large; an effect the other way counts as inactive or inconclusive.

SMILES	BLM helicase inh-1	APE1 inh	L3MBTL1 inh-1	WRN helicase inh-1	RECQ1 inh	L3MBTL1 inh-2	AlphaScreen ctr2	WRN helicase inh-2	TO displacement	BLM helicase inh-2
O=C1OC(c2cccs2)=N/C1=C/c1ccc(-c2cccc(C(=O)O)c2)o1	-	18µM	0.56µM	?	?	3.4	-	19µM	?	?
COc1cc(-c2no[n+]([O-])c2C#N)cc(OC)c1OC	.	-	.	.	.	.	.	.	.	.
COc1ccc(C(=O)C2C3C4COC(O4)C(=O)C3C3C=Cc4ccccc4N32)c(OC)c1 (stereo unspecified)	-	-	.	.	?	.	.	.	.	.
COCCCNC(=O)/C(C#N)=C/c1ccc(OCC(=O)O)c(OC)c1	-	-	3.5µM	?	-	2.1	?	19µM	?	5.4µM
O=C1C(Cl)=C(NC(=O)c2ccccc2)C(=O)C(Cl)=C1NC(=O)c1ccccc1	-	-	.	20µM	.	.	.	-	21.5µM	-
CC(C)(CS(=O)(=O)[O-])NC(=O)CC[N+](C)(C)CCO	14µM	6.3µM	3.5µM	7.9µM	1.4µM	1.2	-	.	.	.
COc1ccc(Cl)cc1NC(=O)CN(C)S(=O)(=O)c1cccs1	-	-	.	-	.	.	.	.	.	.
COc1ccc(NC(=O)C2CCN(S(=O)(=O)c3ccc4c(c3)NC(=O)C(C)S4)CC2)cc1 (stereo unspecified)	-	-	.	-	.	.	.	.	.	.
O=C(O)CN1C(=O)/C(=C/c2ccc(SCc3ccccc3)o2)SC1=S	-	28µM	2.2µM	?	25µM	4.7	?	.	.	.
Cc1ccc(NC(=O)CN2C(=O)N/C(=C/c3cc(C)n(-c4cccc(C(=O)O)c4)c3C)C2=O)cc1	-	11.2µM	25.1µM	?	?	16.8	-	.	.	.
Cc1ccc(OCC(=O)c2c(N)n(C)c(=O)n(C)c2=O)c([N+](=O)[O-])n1	.	15µM	7.9µM	45µM	.	0.84	?	17µM	-	4.8µM
CC(C)C(=O)SCCCCCCC(=O)Nc1nc(-c2ccccc2)cs1	-	-	.	.	-	.	.	.	.	.
CN1C(=CC=C2C=C(I)C(=O)C(I)=C2)C(C)(C)c2ccccc21	28.2µM	-	-	4.74µM	0.631µM	.	.	27.1µM	-	19.2µM
Cc1ccc(C(=O)NNC(=O)c2ccc(S(=O)(=O)N3CCCCC3)cc2)cc1	.	-	-	35.5µM	.	.	.	-	-	?
O=C1CC(c2ccco2)CC(O)=C1C=Nc1cc(Cl)ccc1Cl (stereo unspecified)	-	?	35µM	?	-	24	-	.	.	.
COc1ccc(OC)c(-n2c(=O)c3ccccc3c3ccccc3c2=O)c1	-	-	-	?	-	.	.	-	-	?
O=c1cc2oc3cc(O)c(O)cc3c(-c3ccccc3[N+](=O)[O-])c-2cc1O	0.708µM	0.134µM	.	0.752µM	.	.	.	0.383µM	?	0.215µM
COC(=O)c1ccc(C(NC(=O)OCc2ccccc2)/C(C)=C/[C@@H](C)C(=O)N(C)Cc2cccnc2)cc1 (stereo partly specified)	-	-	.	.	-	.	.	.	.	.
Cc1ccc(/C=c2/sc3nnc(-c4ccccc4Cl)n3c2=O)o1	?	?	?	?	-	.	.	.	.	.
O=C(COc1ccccc1Cl)NCC1(N2CCOCC2)CCCCC1	-	.	.	.	.	.	.	.	.	.
COc1ccc(S(=O)(=O)N2CCN(C(=O)c3cc4c(s3)CCC4)CC2)cc1	.	2.7µM	3.5µM	35µM	.	3.4	-	7.6µM	?	1.1µM
CC(=O)n1cc([C@@H]2C=C(C(=O)NCc3ccccc3)O[C@H](OCc3ccc(CO)cc3)C2)c2ccccc21	-	-	.	-	-	.	.	.	.	.
O=C(COC(=O)c1ccccc1)Nc1ncc([N+](=O)[O-])s1	.	3.4µM	3.5µM	3µM	.	.	.	3.4µM	24µM	1.1µM
COC(=O)c1cn(NC(=O)c2cnccn2)c(=O)c2ccccc12	-	-	-	-	-	.	.	.	.	.

Bioassay records: PubChem BioAssay, National Center for Advancing Translational Sciences (NCATS)
